Assay [1] can be described thus: qHTS assay for measurement of the activity of small molecule inhibitors on Zika virus induced Caspase-3 activity in human iPSC derived neural progenitor cells (hNPCs) (AID 1224857). Also: % of control where 0% means no effect; nearly all actives have a fitted effect of over 65% in size. The essentials:
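After overnight (16–20 h) culture at 350 cells/well, hNPCs get compound, then ZIKV 2 FFU/cell one hour later. Six hours on, Caspase-Glo 3/7 is added and luminescence measured.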
A general note: Quantitative high-throughput screening tests each substance at several concentrations.

Assay [2] is described as follows: qHTS assay for measurement of the activity of small molecule inhibitors on Zika virus induced Caspase-3 activity in human astrocytoma cells (AID 1224859).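 Also: plate controls were ZIKV-infected untreated cells for no effect and uninfected cells for full effect.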 The essentials: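 Inhibition of Zika-induced caspase-3/7 activity: SNB-19 cells, 1 h compound pretreatment, ZIKV 2 FFU/cell for 6 h at 37 C, Caspase-Glo luminescence read-out.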
Assay [3] in a line: qHTS assay to identify small molecule inhibitors of chordoma cells - UCH-2 (AID 1259356). Also: potency is read from the fitted curve at half-maximal effect.
The nature of assay [4]: P-glycoprotein substrates identified in KB-8-5-11 adenocarcinoma cell line, qHTS therapeutic library screen (AID 1346987). Also: nearly all actives have a fitted effect of over 65% in size. Also: potency is read from the fitted curve at half-maximal effect. The essentials:
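Luminescence from CellTiter-Glo, read 5 min after addition, quantified survival of KB-8-5-11 (P-gp-overexpressing) cells exposed to compounds for 72 h. AC50 was derived from concentration-response curves.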

Assay [5] in a line: Natriuretic polypeptide receptor (hNpr1) antagonism - Pilot counterscreen GloSensor control cell line (AID 1347045; calls by dose curve; also: series mostly up to about 38 µM; % is scaled to controls: 0 for no effect and ±100 for the full control effect). The essentials: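 Cells were first seeded and incubated overnight at 37C, then loaded with 2% GloSensor substrate for 2 h. Compounds were added for 30 min at room temperature, followed by a baseline read, 50 uM SNP and a final read after 20 min.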
(A counterscreen serves to expose hits that act by an unwanted route or on another target.)

Assay [6] has as its target Atrial natriuretic peptide receptor 1 (Homo sapiens) (UniProt P16066). Description: Natriuretic polypeptide receptor (hNpr1) antagonism - Pilot screen (AID 1347049; calls by dose curve;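 also: agonist-evoked cGMP luminescence read 20 min after hNppA addition; series mostly up to about 58 µM; % is scaled to controls: 0 for no effect and ±100 for the full control effect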). The essentials:
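cGMP-sensor HEK293/hNpr1 cells, 1500/well, plated overnight at 37C. 2% GloSensor reagent, 2 h RT. Compound (23 nL pin transfer) 30 min RT, baseline luminescence pre-read. 0.1 nM hNppA, 20 min RT, post-read.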

Assay [7] addresses Atrial natriuretic peptide receptor 2 (Homo sapiens) (UniProt P20594). Nature of the assay: Natriuretic polypeptide receptor (hNpr2) antagonism - Pilot subtype selectivity assay (AID 1347050; calls by dose curve; also: % is scaled to controls: 0 for no effect and ±100 for the full control effect). The essentials:
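Luminescence from a genetically encoded cGMP luciferase biosensor in hNpr2-expressing HEK293 cells is read before and 20 min after adding 1 nM hNppC. Test compounds, in interplate 1:5 titrations, are added 30-50 min ahead of the agonist.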

The nature of assay [8]: NS1 protein of Zika virus - qHTS assay to identify small molecule inhibitors in human HEK 293 cells (AID 1347053).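 Also: series mostly up to about 46 µM; plate controls were infected untreated cells for no effect and uninfected cells for full effect; nearly all actives have a fitted effect of over 55% in size.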 Summed up: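 Read-out is a two-antibody TR-FRET for ZIKV NS1, normalized between uninfected cells and infected cells. Compound added 1 h before MR766 infection at MOI 0.5; human HEK 293 cells incubated 24 h, 37 C.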
Assay [9] addresses T1, Tyrosine-protein phosphatase non-receptor type substrate 1 (Homo sapiens) + Leukocyte surface antigen CD47 (Homo sapiens) (UniProt P78324+Q08722). Nature of the assay: CD47-SIRPalpha protein protein interaction - LANCE assay qHTS validation (AID 1347057; active = well fitted curve in the direction sought with a large enough effect in the signal ratio, with a control signal flat, not every such curve was filed as active; the % refers to the signal ratio; also: series mostly up to about 38 µM; 0% is about no effect). Summed up:
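Inhibition of soluble CD47/SIRPalpha ectodomain association by titrated compounds, measured as 665/615 nm time-resolved FRET ratio after sequential 30 min room-temperature incubations.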

Assay [10] addresses T1, Tyrosine-protein phosphatase non-receptor type substrate 1 (Homo sapiens) + Leukocyte surface antigen CD47 (Homo sapiens). Nature of the assay: CD47-SIRPalpha protein protein interaction - Alpha assay qHTS validation (AID 1347059).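 Also: bead proximity luminescence from CD47 binding SIRPalpha after compound preincubation with SIRPalpha; % is scaled to controls: 0 for no effect and ±100 for the full control effect.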 Summed up: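 SIRPalpha-biotin 25 nM + cpd, 30 min RT, dark; add CD47-His 12.5 nM, 30 min; add Ni-NTA/SAV beads 10 ug/mL, 30 min; AlphaScreen. Buffer PBS pH 7.4 + 0.05% IGEPAL CA-630. Non-biotinylated SIRPalpha as control inhibitor.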

In assay [11] the target is Parathyroid hormone/parathyroid hormone-related peptide receptor (Homo sapiens) (UniProt Q03431). Description: qHTS for PTHR1 Agonists: Optimization Screen against the NCGC LOPAC library (AID 1347079).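 Also: GloSensor cAMP luminescence in HEK-293 GP2 cells expressing human PTHR1 with IBMX; 0% is about no effect.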 Summed up: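 HEK-293 GP2 cells, PTHR1 + GloSensor cAMP; 3000 cells/well, o/n. Luciferin + IBMX 0.5mM each (stock), 1 hr 37C. Cpd titration, 1 hr 37C. Lum after 15 min RT. Ctrl M-PTH(1-15) top 10uM.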

Assay [12] is described as follows: qHTS of pediatric cancer cell lines to identify multiple opportunities for drug repurposing: Primary screen for DAOY cells (AID 1347090).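 Also: series mostly up to about 46 µM; plate controls were DMSO for no effect and bortezomib for full effect; nearly all actives have a fitted effect of over 55% in size.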 Summed up: (§1)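 Viability measured as metabolically active cells via CellTiter-Glo luminescence following 48 hours of compound exposure, 11-point dilutions in confirmatory testing. 500-1,000 cells/well plated 5 hours before dosing; controls were DMSO and 2.3 µM bortezomib.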

The nature of assay [13]: qHTS of pediatric cancer cell lines to identify multiple opportunities for drug repurposing: Primary screen for SJ-GBM2 cells (AID 1347091). Also: potency is read from the fitted curve at half-maximal effect.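 As to activity change, negative = cytotoxic: plate controls were DMSO neutral control for no effect and bortezomib for full effect.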 Summed up: as §1
Assay [14] addresses T1, Tyrosine-protein phosphatase non-receptor type substrate 1 (Homo sapiens) + Leukocyte surface antigen CD47 (Homo sapiens). Nature of the assay: CD47-SIRPalpha protein protein interaction - HTRF assay qHTS validation (AID 1347058; active = well fitted curve in the direction sought with a large enough effect in the signal ratio, not every such curve was filed as active; the % refers to the signal ratio; also: series mostly up to about 38 µM; 0% is about no effect). The essentials: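 Soluble extracellular domains (6His-CD47, Avi-tag-biotinylated SIRPalpha) in PBS pH 7.4 with 0.05% IGEPAL CA-630. Compounds were preincubated 30 min at RT with CD47 and anti-His-Eu, then SIRPalpha and SAV-XL665 were added. TR-FRET 665/615 ratio.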

Assay [15] can be described thus: qHTS of pediatric cancer cell lines to identify multiple opportunities for drug repurposing: Primary screen for TC32 cells (AID 1347089). Also: % is scaled to controls: 0 for no effect and ±100 for the full control effect; nearly all actives have a fitted effect of over 60% in size. The essentials:
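A viability screen of TC32 cells was run over 48 h, with primary MIPE doses spanning 0.78 nM–46 µM and NPC doses 0.59 nM–46 µM. ATP luminescence (CellTiter-Glo) served as the read-out.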

Values without a mark were called inactive. Records with an inconclusive call do not appear. Active and inactive are the calls of the source. Unless noted, calls follow the shape of the dose curve; as a rule, active = well fitted curve in the direction sought with a large enough effect; inconclusive = small, poorly fitted or top-dose-only effect, or another doubt; inactive = no such curve, though single readings can be large; an effect the other way counts as inactive or inconclusive.

Consider 12 compounds from PubChem BioAssay (NCATS).

Chain of Atrial natriuretic peptide receptor 1 (Homo sapiens) (P16066 whole entry, looked up): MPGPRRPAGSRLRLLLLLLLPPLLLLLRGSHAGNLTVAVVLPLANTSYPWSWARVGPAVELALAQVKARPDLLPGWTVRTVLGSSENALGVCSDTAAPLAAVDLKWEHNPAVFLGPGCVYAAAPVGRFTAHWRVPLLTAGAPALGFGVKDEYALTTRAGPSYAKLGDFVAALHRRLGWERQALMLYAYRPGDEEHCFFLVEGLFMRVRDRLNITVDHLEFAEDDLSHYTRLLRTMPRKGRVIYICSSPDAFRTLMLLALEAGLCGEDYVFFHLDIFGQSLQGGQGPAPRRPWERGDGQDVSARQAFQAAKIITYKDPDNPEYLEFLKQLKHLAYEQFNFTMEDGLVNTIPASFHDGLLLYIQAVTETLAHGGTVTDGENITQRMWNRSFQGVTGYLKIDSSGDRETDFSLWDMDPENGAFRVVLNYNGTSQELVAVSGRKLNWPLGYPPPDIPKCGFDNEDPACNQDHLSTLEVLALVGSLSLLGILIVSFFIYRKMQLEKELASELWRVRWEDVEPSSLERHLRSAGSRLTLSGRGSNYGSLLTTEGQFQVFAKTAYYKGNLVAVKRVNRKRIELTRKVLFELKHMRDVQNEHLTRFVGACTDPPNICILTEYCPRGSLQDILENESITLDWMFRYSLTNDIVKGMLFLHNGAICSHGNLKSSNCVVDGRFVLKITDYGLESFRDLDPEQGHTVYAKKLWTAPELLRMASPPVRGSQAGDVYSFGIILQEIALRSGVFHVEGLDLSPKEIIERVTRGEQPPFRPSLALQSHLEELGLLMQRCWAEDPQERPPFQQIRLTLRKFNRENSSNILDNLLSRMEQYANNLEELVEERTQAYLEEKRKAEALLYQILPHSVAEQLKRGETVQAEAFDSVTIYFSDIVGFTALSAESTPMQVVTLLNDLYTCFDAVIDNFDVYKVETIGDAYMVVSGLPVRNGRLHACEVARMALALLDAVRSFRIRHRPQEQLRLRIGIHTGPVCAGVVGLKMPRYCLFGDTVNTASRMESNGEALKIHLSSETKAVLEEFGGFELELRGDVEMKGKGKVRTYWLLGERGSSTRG
T1 sequence (P78324 whole entry, looked up, the tested form may be a part): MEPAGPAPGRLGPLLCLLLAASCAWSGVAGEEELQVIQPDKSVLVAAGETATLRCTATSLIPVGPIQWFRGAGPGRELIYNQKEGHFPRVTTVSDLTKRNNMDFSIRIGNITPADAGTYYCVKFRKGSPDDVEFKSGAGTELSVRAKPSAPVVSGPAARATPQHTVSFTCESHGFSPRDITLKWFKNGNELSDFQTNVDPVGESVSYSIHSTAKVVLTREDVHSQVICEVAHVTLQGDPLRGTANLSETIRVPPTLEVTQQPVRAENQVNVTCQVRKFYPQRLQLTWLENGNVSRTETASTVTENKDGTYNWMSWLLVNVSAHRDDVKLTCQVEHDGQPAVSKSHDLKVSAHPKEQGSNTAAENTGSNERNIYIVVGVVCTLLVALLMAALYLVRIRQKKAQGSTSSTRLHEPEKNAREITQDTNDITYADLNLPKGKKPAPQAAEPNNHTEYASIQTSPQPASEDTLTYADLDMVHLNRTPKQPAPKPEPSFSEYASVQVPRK
T1 sequence (Q08722 whole entry, looked up, the tested form may be a part): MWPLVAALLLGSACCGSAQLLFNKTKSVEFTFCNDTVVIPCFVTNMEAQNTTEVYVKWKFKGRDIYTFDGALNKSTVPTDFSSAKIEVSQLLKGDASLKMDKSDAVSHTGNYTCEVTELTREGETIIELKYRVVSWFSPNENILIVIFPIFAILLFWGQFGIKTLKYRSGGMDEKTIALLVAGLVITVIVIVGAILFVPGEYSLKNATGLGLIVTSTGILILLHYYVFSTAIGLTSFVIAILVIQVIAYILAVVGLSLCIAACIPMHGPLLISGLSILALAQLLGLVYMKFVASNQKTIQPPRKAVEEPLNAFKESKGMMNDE
Chain of Parathyroid hormone/parathyroid hormone-related peptide receptor (Homo sapiens) (Q03431 whole entry, looked up): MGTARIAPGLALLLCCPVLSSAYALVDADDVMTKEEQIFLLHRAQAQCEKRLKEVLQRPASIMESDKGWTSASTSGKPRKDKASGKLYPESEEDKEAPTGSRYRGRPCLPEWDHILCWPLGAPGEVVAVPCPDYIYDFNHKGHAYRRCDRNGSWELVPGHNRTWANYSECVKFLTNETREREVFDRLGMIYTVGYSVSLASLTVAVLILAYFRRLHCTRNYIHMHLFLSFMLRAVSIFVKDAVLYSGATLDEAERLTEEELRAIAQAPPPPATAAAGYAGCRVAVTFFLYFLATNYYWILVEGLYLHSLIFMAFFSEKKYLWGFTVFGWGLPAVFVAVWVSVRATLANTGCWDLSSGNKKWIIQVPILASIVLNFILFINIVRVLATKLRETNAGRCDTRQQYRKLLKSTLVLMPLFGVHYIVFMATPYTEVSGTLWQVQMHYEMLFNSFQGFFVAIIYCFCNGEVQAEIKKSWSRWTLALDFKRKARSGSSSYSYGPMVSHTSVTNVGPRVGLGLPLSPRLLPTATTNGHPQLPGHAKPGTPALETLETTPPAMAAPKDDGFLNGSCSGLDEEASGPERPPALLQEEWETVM
Chain of Atrial natriuretic peptide receptor 2 (Homo sapiens) (P20594 whole entry, looked up): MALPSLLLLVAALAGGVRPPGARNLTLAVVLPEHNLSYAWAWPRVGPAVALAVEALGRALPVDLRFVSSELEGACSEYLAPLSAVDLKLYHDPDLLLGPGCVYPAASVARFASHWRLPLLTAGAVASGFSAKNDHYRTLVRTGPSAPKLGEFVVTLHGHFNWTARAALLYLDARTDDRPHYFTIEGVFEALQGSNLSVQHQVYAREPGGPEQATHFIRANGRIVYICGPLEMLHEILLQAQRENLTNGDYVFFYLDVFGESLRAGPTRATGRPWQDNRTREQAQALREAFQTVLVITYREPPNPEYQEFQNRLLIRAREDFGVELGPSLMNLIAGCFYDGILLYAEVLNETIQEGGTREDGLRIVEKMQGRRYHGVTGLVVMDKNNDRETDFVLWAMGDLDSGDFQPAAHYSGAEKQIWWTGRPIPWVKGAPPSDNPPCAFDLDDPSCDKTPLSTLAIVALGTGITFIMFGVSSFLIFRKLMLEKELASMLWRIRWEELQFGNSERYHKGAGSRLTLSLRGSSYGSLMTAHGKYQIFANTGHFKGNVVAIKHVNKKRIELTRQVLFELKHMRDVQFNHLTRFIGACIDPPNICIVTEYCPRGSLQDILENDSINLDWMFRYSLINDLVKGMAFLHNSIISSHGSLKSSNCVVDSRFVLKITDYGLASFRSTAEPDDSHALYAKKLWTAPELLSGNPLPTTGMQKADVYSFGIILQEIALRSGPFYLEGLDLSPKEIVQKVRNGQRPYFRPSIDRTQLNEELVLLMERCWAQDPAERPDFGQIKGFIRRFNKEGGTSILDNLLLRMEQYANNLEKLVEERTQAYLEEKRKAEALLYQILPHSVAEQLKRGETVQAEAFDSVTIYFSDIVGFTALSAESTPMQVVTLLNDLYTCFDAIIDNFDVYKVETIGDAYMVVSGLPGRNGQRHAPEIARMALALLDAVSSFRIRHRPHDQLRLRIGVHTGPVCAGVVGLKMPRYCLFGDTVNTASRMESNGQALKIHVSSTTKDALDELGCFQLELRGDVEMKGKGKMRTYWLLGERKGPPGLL

Take `NS(=O)(=O)c1cc2c(cc1Cl)NC(C1CC3C=CC1C3)NS2(=O)=O` (stereo not given): the compound was classed as inactive in [1], in [2], in assay [8], in [9] and in [11]. Also, the Potency entry in assay [3], in [4], in assay [5], in [6], in assay [7] and in assay [10] was “inactive” each time. In addition, the Potency entry in assay [12] and in assay [13] was “inactive” throughout.

For `C=CCc1ccccc1OCC(O)CNC(C)C` (stereo not given), the outcome in [1], in [2], in assay [8] and in assay [14] was inactive. Besides, the Potency entry in assay [3], in assay [4], in [5], in [6], in assay [7] and in assay [10] was “inactive” in each case. The Potency entry in assay [15], in assay [12] and in assay [13] was “inactive” in each case.

In the case of `Cc1nc2sccn2c(=O)c1CCN1CCC(=C(c2ccc(F)cc2)c2ccc(F)cc2)CC1`, the call in assay [1], in assay [2], in [8], in [9], in assay [14] and in [11] was inactive. Further, the Potency entry in assay [3], in [6], in assay [7], in [10] and in assay [12] was “inactive” in each case.

With `CCCCNc1c(C(=O)OCC)c(C)nc2c1cnn2CC`, the compound was called inactive in [1], in [2], in [8], in assay [9], in assay [14] and in [11]. For the same compound, the Potency entry in [3], in [5], in [6], in assay [7], in [10] and in assay [15] was “inactive” each time. Besides, the Potency result in assay [12] and in assay [13] was “inactive” each time.

On to `C[C@]12C=CC(=O)C=C1CC[C@H]1[C@@H]3C[C@@H](O)[C@](O)(C(=O)CO)[C@@]3(C)C[C@H](O)[C@@]12F`, for which the compound was called inactive in [1], in assay [2], in assay [8] and in assay [11]. For the same compound, the Potency result in [3], in assay [4], in assay [6], in assay [7], in assay [15] and in [12] was “inactive” throughout. The Potency entry in assay [13] is “inactive”.

With `COC(=O)C1=C(C)NC(C)=C(C(=O)OC(C)(C)CN(C)CCC(c2ccccc2)c2ccccc2)C1c1cccc([N+](=O)[O-])c1` (stereo not given), the compound was classed as inactive in assay [1], in [2], in [9], in assay [14] and in assay [11]. The Potency result in [3], in [6], in assay [7], in [10] and in assay [13] was “inactive” each time. The Potency in [4] is 9.2 µM (active).

On to `CCCCNC(=O)NS(=O)(=O)c1ccc(C)cc1`, for which the compound was classed as inactive in [1], in assay [2], in assay [8], in assay [9], in assay [14] and in assay [11]. The Potency entry in [3], in assay [5], in assay [6], in [7], in assay [10] and in assay [15] was “inactive” in each case. Besides, the Potency entry in assay [12] and in [13] was “inactive” in each case.

On to `CC(=O)Oc1cc(C(C)C)c(OCCN(C)C)cc1C`, for which the compound was called inactive in [1], in assay [2], in assay [8] and in assay [11]. In addition, the Potency entry in assay [3], in assay [4], in assay [6], in assay [7], in assay [15] and in [12] was “inactive” throughout. Besides, in [13], the Potency entry was “inactive”.

With `O=C1NCN(c2ccccc2)C12CCN(CCCC(c1ccc(F)cc1)c1ccc(F)cc1)CC2`, the compound was classed as inactive in assay [1], in [2] and in assay [8]. Moreover, the figures for the Potency in assay [3], in assay [4] and in [13] were 25.9 µM (active), 14.6 µM (active) and 23.7 µM (active), respectively. Further, the Potency entry in assay [6] and in assay [7] was “inactive” each time.

On to `NCCCNCCSP(=O)(O)O`, for which the compound was classed as inactive in assay [1], in assay [2], in [8], in [14] and in assay [11]. Besides, the Potency result in assay [3], in assay [4], in [5], in assay [6], in [7] and in [10] was “inactive” each time. In addition, the activity change, negative = cytotoxic in assay [15] is 10.8% [at 9.17 µM]; in [12] it was 0.0744% [at 9.22 µM]; in assay [13], 14.1% [at 9.22 µM].

In the case of `Cc1ccc(=O)n(-c2ccccc2)c1`, the result in assay [1], in assay [2], in assay [8] and in assay [14] was inactive. Also, the Potency result in assay [3], in assay [4], in [5], in assay [6], in [7] and in assay [10] was “inactive” each time. Further, the Potency result in assay [15], in assay [12] and in [13] was “inactive” in each case.

With `CN(C)CCCN1c2ccccc2Sc2ccc(C(F)(F)F)cc21`, the call in assay [1], in [2], in assay [8] and in assay [11] was inactive. The Potency entry in assay [3], in assay [6] and in assay [12] was “inactive” in each case.
